An excerpt weighted towards active compounds, which were near 2.8% of everything screened.
AHR act = AHR activators, primary screen, cell-based, luminescence, luciferase reporter, human | actives 2.5% (n = 320,000) | AID 2796, 2010 | activation, % at 5 µM | Aryl hydrocarbon receptor (Homo sapiens), P35869 | AHR-responsive luciferase reporter cells; in the data active = activation above about 47%;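 note: 0% = vehicle wells and 100% = reference agonist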
Target sequence (P35869 whole entry, looked up): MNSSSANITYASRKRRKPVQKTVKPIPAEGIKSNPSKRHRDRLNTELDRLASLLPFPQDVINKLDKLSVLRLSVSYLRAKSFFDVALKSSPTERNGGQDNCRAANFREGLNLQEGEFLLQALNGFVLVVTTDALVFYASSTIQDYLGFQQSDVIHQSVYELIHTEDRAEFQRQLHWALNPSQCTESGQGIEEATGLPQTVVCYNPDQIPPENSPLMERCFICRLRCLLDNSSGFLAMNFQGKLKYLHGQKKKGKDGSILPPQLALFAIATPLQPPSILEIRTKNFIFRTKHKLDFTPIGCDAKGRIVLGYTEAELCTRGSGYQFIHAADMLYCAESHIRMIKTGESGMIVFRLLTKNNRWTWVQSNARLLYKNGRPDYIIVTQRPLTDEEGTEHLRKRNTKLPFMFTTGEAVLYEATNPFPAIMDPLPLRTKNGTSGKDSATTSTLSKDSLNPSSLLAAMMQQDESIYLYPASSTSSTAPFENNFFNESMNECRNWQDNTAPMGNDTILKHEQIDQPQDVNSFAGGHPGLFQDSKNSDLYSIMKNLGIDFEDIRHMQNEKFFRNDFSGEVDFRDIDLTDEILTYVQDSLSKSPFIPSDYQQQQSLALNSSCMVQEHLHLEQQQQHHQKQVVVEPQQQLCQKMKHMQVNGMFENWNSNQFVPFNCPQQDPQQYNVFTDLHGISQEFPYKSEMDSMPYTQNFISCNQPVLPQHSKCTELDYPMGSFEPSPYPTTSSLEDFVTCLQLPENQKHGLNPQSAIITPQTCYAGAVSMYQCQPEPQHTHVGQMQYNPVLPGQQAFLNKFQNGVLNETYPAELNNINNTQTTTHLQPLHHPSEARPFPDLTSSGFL
p-CIP stab down = p/CIP-EGFP fusion destabilizers, primary screen, fluorescence, F442A cells | Q05BA5 | 16 h | decrease of EGFP signal, % at 10 µM | actives 0.01% (n = 290,000);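 active = EGFP signal decrease of at least 30% at 10 µM or well 3 SD below plate mean, unless failing retest; inactive = the rest, including hits failing retest or dose response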
Platelet DG rel = inhibitors of platelet dense granule secretion, primary screen, cell-based, MLPCN, human platelets; human platelet-rich plasma, SFLLRN dense granule ATP release, luminescence; inhibition, %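 (compounds screened at 7.5 µM in platelet-rich plasma)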; actives 0.22% (n = 300,000); AID 1663, 2009;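 active = mean replicate score, as percent of positive control, at or above 50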
HIF activator = HIF pathway transcriptional activators, primary screen, cell-based, U2OS HRE-luciferase, luminescence; U2OS HRE-luciferase reporter; normalized: DMSO 0%, desferrioxamine 100%; activation, % at 7.5 µM (by protocol); actives 0.32% (n = 300,000); AID 1910, 2009;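 active = mean activation of at least 10% of the iron chelator positive control signal, with at least half of replicates also reaching 10%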
PolyA inh = polyadenylation inhibitors in yeast reporter cells, primary screen, luminescence, S. cerevisiae; S. cerevisiae SKY197-pL101 polyadenylation reporter, beta-gal luminescence; efflux-impaired pdr1/pdr3 knockout yeast; score 100 = 6 SD above DMSO; actives 0.02% (n = 300,000); activity score, % at 12 µM;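 active = lowest replicate activity score at least 50, where 100 means six control SD above control mean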;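 note: yeast exposed to compound for 9 h at 30 °C; higher score means more reporter readthrough which indicates perturbed polyadenylation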
Active calls of the source: *; / = no result shown.

SMILES	AHR act	p-CIP stab down	Platelet DG rel	HIF activator	PolyA inh
O=c1[nH]c2ccccc2nc1/C=C/c1ccc(F)cc1	74*	-6	2	3	1
Cn1ccnc1SCC(=O)c1c[nH]c2ccccc12	70*	-4	2	2	13
O=C(CSc1nnc2ccc(-c3cccnc3)nn12)Nc1ccccc1F	19	/	23	0	-11
CC(C)Oc1ccc(CNC(=O)c2ccc3c(c2)N(C)CCS3)cc1	10	-1	57*	0	-12
CC(O)C(C(=O)OCc1ccc([N+](=O)[O-])cc1)N1C(=O)c2ccccc2C1=O (stereo unspecified)	-1	0	/	/	/
COc1cccc(/C=N/Nc2ncnc3scc(-c4ccccc4)c23)c1OC	53*	-14	2	0	-4
Cc1[nH]c2ccccc2c1/C=N\NC(=O)CNc1ccc2c(c1)OCO2	68*	-1	-3	1	-12
CCCCn1c(N)c(N(CC(C)C)C(=O)C2CCCN(C(=O)c3ccc(Cl)cc3)C2)c(=O)[nH]c1=O (stereo unspecified)	0	/	2	1	-18
O=C(/C=C/Nc1ccc(F)cc1F)c1ccco1	41	5	53*	0	-5
C=CCn1c(=O)[nH]c2nc3cc(N=CN(C)C)c(C)cc3nc2c1=O	68*	-26	5	-1	-15
Oc1ccc(N=Nc2ccc3c(c2)OCCO3)c2cccnc12	14	16	7	14*	-7
CCSc1nnc(NC(=O)c2cccc3ccccc23)s1	52*	-4	-32	0	18
COc1cc2c(cc1NC(=O)COC(=O)[C@@H](NC(=O)c1ccccc1F)C(C)C)oc1ccccc12	59*	0	6	3	-6
O=C(Cn1cnc([N+](=O)[O-])n1)N/N=C/c1cccc2ccccc12	21	-8	6	0	6
CCCn1c(=N)c(C#N)cc2c(=O)n3cccc(C)c3nc21	32	-7	-1	-36	-1
O=C(/C=C/c1ccccc1)NNC(=O)C1CC1	-1	-10	-6	0	-9
CCOC(=O)Cc1cc(=O)n2[nH]c(-c3ccccc3)cc2n1	4	-5	-11	0	-1
COc1ccc(Br)cc1/C=N/N1C(=O)CSC1=S	49*	-3	8	0	11
CCSc1nnc2nc3[nH]c4c(C)cccc4c3nn12	54*	1	-4	1	0
Cc1ccc(-c2csc(NCCc3nc4cc(Cl)c(Cl)cc4n3CCCO)n2)cc1	18	/	-5	0	-3
c1ccc2c(N3CCCCCC3)nc(-c3ccncc3)nc2c1	10	-6	1	-1	-7
Cc1sc2ncnc(NCc3cccnc3)c2c1C	61*	3	0	0	9
Cc1cc(C)c2c(N)c(-c3nc4ccccc4[nH]3)sc2n1	55*	1	-1	3	10
CCCc1c(C)nc(N2CCN(c3ccccc3OC)CC2)[nH]c1=O	1	-4	-3	0	8
CC(CCc1ccccc1)N1CCN(C)CC1 (stereo unspecified)	-1	3	1	0	15
SMILES	AHR act	p-CIP stab down	Platelet DG rel	HIF activator	PolyA inh
Cc1nc(N)sc1-c1csc(Nc2ccc(Cl)cn2)n1	76*	-7	-1	0	2
Cc1ccc(-c2nc3c(Cl)cc(Cl)cc3c(=O)n2O)cc1	65*	-3	-7	-19	17
COc1ccc(C(=O)N=c2sc3ccccc3n2C)cc1OC	12	11	10	/	-23
CCCOC(=O)Nc1nc2ccccc2o1	31	-2	-4	2	-10
COc1ccc(C(=O)C2CCCN(C(=O)C3CCOCC3)C2)cc1OC (stereo unspecified)	2	0	-5	424*	4
COc1ccc(C2N(Cc3ccccc3)CCN2Cc2ccccc2)cc1[N+](=O)[O-]	0	-19	7	0	4
CSc1ccc(C2N=C(c3ccccc3)NO2)cc1 (stereo unspecified)	58*	-7	5	1	2
Cc1cccc(N=C2NC(=O)S/C2=C\c2ccco2)c1	68*	-1	-1	0	-8
